Assay results published in PubChem BioAssay AID2315 (National Center for Advancing Translational Sciences (NCATS), 2010).
Hit rate of the full screen: of about 290,000 compounds, about 27,000 (9.3%) were called active. This excerpt belongs to a sample that is enriched for actives. Unmarked numbers belong to inactive results. Cut-off read from the data, not from the text of the source: active = inhibition mostly above about 28% (no sharp cut-off); inactive = mostly below about 43%.

Experiment: A qHTS for Small Molecule Inhibitors of Shiga Toxin; note: 0% is about no effect
Settings: Vero cells, Shiga toxin protein synthesis inhibition reporter; at 38.7 µM, stronger effect = higher value
For Cc1ccc(C)c(NC(=O)NNC(=O)c2ccc3ccccc3c2O)c1, the inhibition was -2.25%.
With CC1CCCC(NC(=O)c2cccc(N3CCCC3=O)c2)C1C (configuration not stated) the inhibition was 87.5% (active).
Compound COc1ccccc1/C=C/C(=O)NC1CC2CCC1C2 (configuration not stated) has an inhibition of 12.2%.
Work on CCCc1cc(=O)[nH]c(SCC(=O)Nc2sc3c(c2C#N)CCCC3)n1 yielded an inhibition of -2.72%.
Work on CC(C)(C)NC(=O)NCc1ccco1 yielded an inhibition of 12.4%.
For Cc1ccc(N2CC(C(=O)NCCS(=O)(=O)N3CCN(c4ccccc4)CC3)CC2=O)cc1 (configuration not stated), the inhibition was 4.33%.
COc1ccc(-c2nnc(SC(=O)N3c4ccccc4Sc4ccccc43)o2)cc1 gave an inhibition of 18.6%.
Compound CCN(C(=O)C1CCCN(c2nc(-c3ccc(OC)cc3)no2)C1)c1ccc(OC)cc1 (configuration not stated) has an inhibition of 9.76%.
Cc1ccccc1N1CCN(S(=O)(=O)c2ccc3ccccc3c2)CC1 showed an inhibition of -3.59%.
CCOc1ccc2[nH]c(C(=O)N/N=C/c3cccc(OC)c3OC)cc2c1 showed an inhibition of 14%.
In the case of O=C(Nc1cccc(S(=O)(=O)N2CCCCC2)c1)c1ccc2c(c1)OCO2, the inhibition is reported as 21.9%.
In the case of COc1cc2c(cc1OC)CN(C(=O)c1cc(S(=O)(=O)N3CCCCC3)ccc1Cl)CC2, the inhibition is reported as 2%.
Compound Cc1ccc(-c2csc(N3CCN(c4cc5c(cc4Cl)nc(-c4ccncc4)n5CCOCCO)CC3)n2)cc1 has an inhibition of -3.86%.
With O=C(Nc1ccc(C(=O)NCc2ccccc2Cl)cc1)C1=CSCCO1 the inhibition was 47.1% (active).
Compound COc1ccccc1N(C)C(=O)c1cc(S(=O)(=O)N2CCc3ccccc32)cn1C has an inhibition of 8.5%.
COc1ccc(OCCCC(=O)NCCc2ccccc2)cc1 gave an inhibition of -4.42%.
In the case of CCOc1ncccc1C(=O)OCc1cn2cc(Cl)ccc2n1, the inhibition is reported as 18.7%.
CC(=O)c1c(C)[nH]c(C(=O)OCC(=O)NCCC(C)C)c1C gave an inhibition of -4.2%.
C=CCc1ccccc1OCC(=O)N/N=C/c1ccccc1OCC showed an inhibition of 13.2%.
For O=C(c1ccc(F)cc1)n1c(=S)nc2ccccn21, the inhibition was 82.6% (active).
Cc1c(C(=O)N2CCOCC2)[nH]c2ccc(OCc3ccccc3)cc12 showed an inhibition of 5.47%.
Work on CCN(CC)CCCNC(=O)CCn1nc(-c2ccc(Cl)cc2)ccc1=O yielded an inhibition of -2.08%.
In the case of CCCNC(=O)CSc1nc(Cc2ccccc2)nc2ccccc12, the inhibition is reported as -9.69%.
With Cn1c(=NC(=O)c2cnccn2)sc2ccccc21 the inhibition was 48.7% (active).
In the case of CCN(CC)CCN1C(=O)C(=O)/C(=C(/O)c2ccc(OC)c(OC)c2)C1c1ccccn1 (configuration not stated), the inhibition is reported as 59.8%.
Cc1ccc(N2CCN(C3=NC(=O)/C(=C\c4cccs4)S3)CC2)cc1 showed an inhibition of -4.1%.
Compound COc1cccc(NC(=O)CN2CCN(c3nc(-c4cccc(OC)c4)cs3)CC2)c1 has an inhibition of -2.33%.
